Reference: article PMC5540273 (PLoS ONE, 2017)

Columns and labels:
Details in all cases: concentration: 1 μM, replicates: in singlicate; n = 1
[1] = test system: T1, PCTK2
T1 construct: gene CDK17

[2] = test system: T2, PCTK3
T2 construct: gene CDK18

[3] = test system: PDGFRA
[4] = test system: PDGFRB
[5] = test system: PDPK1
[6] = test system: PFTAIRE2
[7] = test system: T3, PFTK1
T3 construct: gene CDK14

[8] = test system: PHKG1
[9] = test system: PHKG2
[10] = test system: PIK3C2B
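Note: KINOMEscan kinase panel screen.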

Structure (SMILES) | %Inh [1] | %Inh [2] | %Inh [3] | %Inh [4] | %Inh [5] | %Inh [6] | %Inh [7] | %Inh [8] | %Inh [9] | %Inh [10]
COc1ccc(Nc2nccc(N3CCC(NC(=O)Nc4cccc(OC)c4)C3)n2)cc1 (centres unmarked) [GSK1379742] | 0% | 21% | 0% | 23% | 15% | 10% | 2% | 17% | 0% | 13%
O=C(Nc1n[nH]c2nc(-c3ccc(O)cc3)ccc12)C1CC1 [SB-710363] | 56% | 6% | 48% | 32% | 5% | 28% | 14% | 5% | 0% | 0%
COC(=O)Nc1nc2ccc(Oc3ccc(NC(=O)Nc4cc(C(F)(F)F)ccc4F)cc3)cc2n1C.Cl [GW692089] | 0% | 12% | 78% | 100% | 0% | 6% | 4% | 0% | 0% | 0%
COc1cccc(-c2ccc3c(NC(=O)C4CC4)n[nH]c3n2)c1 [SB-710903] | 19% | 30% | 0% | 34% | 0% | 10% | 25% | 0% | 0% | 0%
COc1cc(Nc2ncc3c(C)nc(-c4cc5ccccc5[nH]4)n3n2)cc(OC)c1OC [GW869516] | 32% | 6% | 0% | 29% | 0% | 0% | 4% | 27% | 0% | 0%
COc1cccc(C2=C(Nc3ccc(Cl)c(C(=O)O)c3)C(=O)NC2=O)c1 [SB-390769] | 0% | 29% | 0% | 5% | 0% | 0% | 26% | 0% | 0% | 0%
Nc1ncc(-c2ccc3nccc(-c4ccncc4)c3c2)cc1S(=O)(=O)N1CCOCC1 [GSK1627798] | 21% | 26% | 0% | 13% | 0% | 39% | 31% | 0% | 0% | 99.5%
COc1cccc(NC(=O)NC2CCN(c3ccnc(Nc4cc(OC)c(OC)c(OC)c4)n3)C2)c1 (centres unmarked) [GSK1379763] | 25% | 21% | 28% | 83% | 0% | 9% | 5% | 0% | 0% | 0%
Nc1n[nH]c2cnc(-c3ccccc3)cc12 [SB-642124] | 0% | 10% | 0% | 21% | 0% | 3% | 19% | 0% | 0% | 0%
Cc1cccc(NC(=O)Nc2ccc(Oc3ncnc4ccn(C)c34)cc2)c1 | 0% | 0% | 99.7% | 100% | 0% | 0% | 0% | 0% | 0% | 0%
COc1cc2c(cc1OCCN1CCNCC1)ncc1c3ccc(C#N)cc3[nH]c21 | 9% | 0% | 96.4% | 89% | 9% | 53% | 9% | 98.7% | 99.3% | 0%
C[C@@H](Oc1cc(-n2cnc3cc(-c4ccnc(NCCS(C)(=O)=O)c4)ccc32)sc1C(N)=O)c1ccccc1Cl [GSK907232] | 9% | 25% | 71% | 97.4% | 28% | 14% | 12% | 0% | 2% | 0%
O=C(Nc1ccccc1F)NC1CCN(c2ccnc(Nc3ccc(F)cc3)n2)CC1 [GSK1379800] | 0% | 0% | 0% | 11% | 0% | 5% | 15% | 0% | 0% | 0%
COc1cc(Nc2nccc(N3CCC(NC(=O)Nc4cccc(C(C)=O)c4)C3)n2)cc(OC)c1OC (centres unmarked) [GSK1379753] | 26% | 0% | 0% | 77% | 0% | 0% | 23% | 0% | 2% | 0%
CN1CCN(CCCNc2nccc(-c3c(-c4ccc(F)cc4)nn4cc(C(F)(F)F)ccc34)n2)CC1 [GW621581] | 0% | 12% | 0% | 10% | 3% | 13% | 0% | 0% | 0% | 0%
C[C@@H]1CC[C@@H](C(=O)Nc2ccccc2)CN1c1cc(-c2ccc3c(N)n[nH]c3c2)nc(N)n1 [GSK2286062] | 13% | 10% | 0% | 23% | 64% | 7% | 29% | 0% | 21% | 0%

Structure (SMILES) | %Inh [1] | %Inh [2] | %Inh [3] | %Inh [4] | %Inh [5] | %Inh [6] | %Inh [7] | %Inh [8] | %Inh [9] | %Inh [10]
CN1CCN(Cc2cccc(-c3ccc4c(Nc5ccc(Oc6ccccc6)cc5)ccnc4c3)c2)CC1 [GW578342] | 69% | 20% | 94.3% | 98.9% | 0% | 14% | 23% | 1% | 0% | 0%
Cn1cc(-c2ccc3c(c2)CCN3C(=O)Cc2cccc(F)c2)c2c(N)ncnc21 [GSK2603358] | 0% | 17% | 78% | 99.8% | 0% | 12% | 18% | 1% | 0% | 80%
FC(F)(F)c1ccc(/C=C/c2cncnc2Nc2ccc3[nH]c(Cc4ccccc4)nc3c2)cc1 [GW709199] | 0% | 4% | 0% | 0% | 0% | 33% | 15% | 43% | 0% | 0%
O=C(Nc1cccc(-c2nn3ccccc3c2-c2ccnc(Nc3cccc(C(F)(F)F)c3)n2)c1)c1c(F)cccc1F [GSK292658] | 0% | 0% | 10% | 97.3% | 0% | 15% | 8% | 0% | 0% | 0%
CCCCc1nn2ncccc2c1-c1ccnc(Nc2ccc(N3CCN(C)CC3)cc2)n1 [GW684941] | 37% | 16% | 98.8% | 100% | 0% | 0% | 0% | 20% | 4% | 66%
c1ccc(-c2n[nH]cc2Nc2ccnc3ccccc23)nc1 [GW694077] | 0% | 9% | 20% | 65% | 0% | 16% | 18% | 0% | 30% | 29%
COc1ccc(Nc2nccc(NCCNC(=O)c3cc4ccccc4s3)n2)cc1 [GSK1379896] | 0% | 0% | 0% | 15% | 8% | 14% | 18% | 0% | 2% | 0%
c1ccc(Oc2ccc(Nc3ccnc4cc(-c5ccc(CNCCN6CCOCC6)o5)ccc34)cc2)nc1 [GW567145] | 0% | 2% | 65% | 89% | 0% | 6% | 11% | 3% | 0% | 0%
Cl.NC(=O)c1cccc(Nc2nccc(Nc3ccc(Oc4c(Cl)cccc4Cl)c(Cl)c3)n2)c1 [GW659009] | 0% | 0% | 0% | 36% | 0% | 15% | 0% | 0% | 0% | 0%
c1ccc(-c2cnc3nccnn23)cc1 [AH20685] | 0% | 15% | 0% | 23% | 0% | 0% | 0% | 40% | 0% | 0%
CSc1cccc2c(-c3ccncn3)c(-c3ccc(F)cc3)nn12 [GW514786] | 0% | 14% | 0% | 7% | 0% | 20% | 28% | 12% | 0% | 0%
Nc1ncc(-c2cccnc2)c2scc(-c3ccc4c(c3)CCN4C(=O)Cc3ccccc3)c12 [GSK683281] | 8% | 18% | 53% | 94.3% | 21% | 33% | 20% | 18% | 0% | 0%
CN(c1ccc(NC(=O)Nc2cc(C(F)(F)F)ccc2F)cc1)c1ccnc(Nc2ccc(S(N)(=O)=O)cc2)n1 [GW809893] | 97.9% | 95.5% | 96.1% | 99.9% | 35% | 96.5% | 97% | 14% | 0% | 29%
O=C(O)C(F)(F)F.O=C(O)C(F)(F)F.O=c1[nH]ccc2nc(N[C@@H]3CCCNC3)nc(Nc3ccc(S(=O)(=O)N4CCOCC4)cc3)c12 [GSK2177277] | 98.3% | 96.2% | 97.5% | 100% | 100% | 61% | 65% | 97.7% | 94.7% | 51%
Cl.c1ccc(-c2ccc3c(Nc4ccc5[nH]ncc5c4)ccnc3c2)nc1 [GW440137] | 14% | 20% | 90% | 89% | 0% | 12% | 19% | 0% | 0% | 3%
Cl.Cl.NCC(NC(=O)c1cc(-c2ccccc2)c(-c2ccnc3[nH]ccc23)s1)c1ccccc1 (centres unmarked) [GSK1321561] | 0% | 0% | 0% | 45% | 20% | 6% | 17% | 0% | 0% | 0%
